The list is not random: actives were taken first. Their share in the collection is about 19%.
IL-1B inflam inh – inhibitors of inflammasome signaling (IL-1 beta secretion); THP-1 LPS/ATP IL-1B secretion, AlphaLISA, 16 h; hits give low values; 360,000 tested, 4.7% active; activity change, % at 57.5 µM; in the data active means activity change below about -50%; inconclusive means mostly about -30% to -49%
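Secreted IL-1B measured by AlphaLISA bead assay after 16 h compound exposure of THP-1 cells; compounds (final up to 57.5 uM) added 1 h before LPS (250 ng/mL) and ATP (1.25 mM) stimulation; lower signal means less secretion.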
DT40 TDP1 no CPT – qHTS for Inhibitors of human tyrosyl-DNA phosphodiesterase 1 (TDP1): qHTS in cells in absence of CPT; Potency, µM (series often up to 46.2 µM), hits mostly inhibitors; 420,000 tested, 15% active; DT40 Tdp1-/- hTDP1 cells, no CPT, ATP luminescence, 48 h; AID 686978, 2013; further: nearly all actives have a fitted effect of over 55% in size
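Chicken DT40 Tdp1-/- cells complemented with human TDP1, screened without camptothecin (DMSO vehicle only), 400 cells/well. Compounds pin-transferred, cells incubated at 37 °C for at least 48 hr. Growth read as ATP-dependent luminescence (CellTiter-Glo, 30 min at RT).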
HT1080-NT tox – kills 2HG-producing HT-1080-NT fibrosarcoma cells. HT-1080-NT fibrosarcoma viability, CellTiter-Glo ATP luminescence, 48 h. Potency, µM (doses to about 46.1 µM), most hits filed as cytotoxic. 360,000 tested, 1.6% active;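 further: NT is the 2HG producing partner of a matched IDH1 knockdown line; nearly all actives have a fitted effect of over 55% in size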
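Toxicity toward the 2HG-producing NT line was scored as %Activity, normalised to DMSO and no-cell wells, from CellTiter-Glo luminescence after 48 hours' treatment.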
TDP1 cell CPT – growth inhibition of DT40 Tdp1-/-;hTDP1 cells with camptothecin (screen for TDP1 inhibitors); chicken DT40 Tdp1-/-;hTDP1 cells + 20 nM CPT, ATP luminescence, 48 h; Potency, µM (titrated, usually from 46.2 µM), hits mostly inhibitors; 420,000 tested, 12% active; AID 686979; further: nearly all actives have a fitted effect of over 55% in size
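Chicken DT40 Tdp1-/- cells complemented with human TDP1, 400 cells/well, exposed to compounds plus 20 nM camptothecin for at least 48 h at 37 C; viability read as ATP content by CellTiter-Glo luminescence.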
HT1080 IDH1KD tx – kills HT-1080 cells with IDH1 knockdown; 360,000 tested, 2% active; AID 686971; Potency, µM (doses to about 46.1 µM), hits mostly cytotoxic; HT-1080 IDH1 knockdown viability, ATP luminescence, 48 h
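Cytotoxicity counter-line: IDH1KD HT-1080, 48 h, CellTiter-Glo. Curves classed by r2, magnitude and activity.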
Large screens that a line does not name were inactive. Unless noted, the call rests on the fitted dose curve; in most records, active means well fitted curve in the direction sought with a large enough effect; inconclusive means small, poorly fitted or top-dose-only effect, or another doubt; inactive means no such curve, though single readings can be large; an effect the other way counts as inactive or inconclusive.

CCNC(=O)C1(C)CCCN(Cc2csc(-c3ccccc3)n2)C1 (stereo not drawn)	DT40 TDP1 no CPT inconclusive, HT1080-NT tox inconclusive, TDP1 cell CPT inconclusive, HT1080 IDH1KD tx inconclusive
CC(C)(Oc1ccc(Cl)cc1)C(=O)OCc1nc2ccsc2c(=O)[nH]1	none
COc1ccc(CNC[C@H]2O[C@@H](n3cnc4c(N)ncnc43)[C@H](O)[C@@H]2O)cc1OC	none
COc1ccccc1/C=C/c1ccc2cccc(O)c2n1	DT40 TDP1 no CPT inconclusive, TDP1 cell CPT inconclusive, HT1080 IDH1KD tx inconclusive
COc1ccc(S(=O)(=O)N2CCC(C(=O)N[C@@H](C)C(=O)NCc3ccccn3)CC2)cc1	none
O=S(CC1CC1(Cl)Cl)CC1CC1(Cl)Cl (stereo not drawn)	none
Cc1ccc(S(=O)(=O)N(C)c2ccc(OCC(=O)Nc3nc(-c4ccccc4)cs3)cc2)cc1	DT40 TDP1 no CPT 13µM, TDP1 cell CPT 16µM
CCn1cc(CN(C)C(=O)/C=C/c2ccc([N+](=O)[O-])cc2)c(C)n1	DT40 TDP1 no CPT 14.6µM, TDP1 cell CPT inconclusive
CCOc1ccc(CCN2C(=S)N([C@@H](Cc3ccc(O)cc3)CN3CCC[C@@H]3CN3C(=S)NC[C@@H]3Cc3ccccc3)C[C@@H]2CC(C)C)cc1	DT40 TDP1 no CPT 9.2µM, TDP1 cell CPT 10µM
C(C#CCCCCCCCCC[n+]1ccccc1)#CCCCCCCCCC[n+]1ccccc1	IL-1B inflam inh -94.9, DT40 TDP1 no CPT 3.26µM, HT1080-NT tox 8.2µM, TDP1 cell CPT 3.26µM, HT1080 IDH1KD tx 7.31µM
CC(=NNC(=O)COc1cccc(C)c1)c1cccnc1	none
O=C(C1CC(=O)N(c2ccc3c(c2)OCCO3)C1)N1CCN(Cc2ccccc2F)CC1 (stereo not drawn)	none
COc1ccccc1NC(=S)N(Cc1ccco1)Cc1cc2cc(C)cc(C)c2[nH]c1=O	DT40 TDP1 no CPT 10µM, HT1080-NT tox inconclusive, TDP1 cell CPT 10µM, HT1080 IDH1KD tx inconclusive
CC1CCCN(C(=O)c2cc(-c3cccs3)nc3ccccc23)C1 (stereo not drawn)	DT40 TDP1 no CPT 23µM, TDP1 cell CPT inconclusive
c1ccc(-c2cc(CSc3nc4ccccc4[nH]3)on2)cc1	DT40 TDP1 no CPT 20.6µM, TDP1 cell CPT 11.6µM
COc1cccc(NC(=S)/C(=C(\[O-])c2ccc(C)c([N+](=O)[O-])c2)[n+]2ccccc2)c1	none
Cc1csc(NC(=O)CSc2nc(C)nc3c2c(=O)n(C)c(=O)n3C)n1	DT40 TDP1 no CPT 21µM, TDP1 cell CPT inconclusive
CCc1nc2ccc(C(=O)NCc3ccc4c(c3)OCO4)cn2c1N(C)Cc1ccc(OC)cc1	DT40 TDP1 no CPT 23.1µM, TDP1 cell CPT 18.4µM
COc1ccc(CN(C)C(=O)c2cccc(S(=O)(=O)N3CCN(c4ccccc4)CC3)c2)c(OC)c1OC	DT40 TDP1 no CPT 13µM, HT1080-NT tox inconclusive, TDP1 cell CPT 12µM
CCOc1ccc(N(Cc2cc3cc(OC)ccc3[nH]c2=O)S(C)(=O)=O)cc1	DT40 TDP1 no CPT inconclusive, HT1080 IDH1KD tx inconclusive
CC(C)C[C@H]1CNC(=S)N1C[C@H]1CCCN1C[C@H](Cc1ccc(O)cc1)N1C[C@H](Cc2ccccc2)N(CCc2ccccc2)C1=S	DT40 TDP1 no CPT inconclusive, TDP1 cell CPT inconclusive
OCCNCc1cc(Br)ccc1OCc1ccc(F)cc1	IL-1B inflam inh -81, DT40 TDP1 no CPT inconclusive, TDP1 cell CPT inconclusive
O=C1CCCN2N=C(SCC(=O)Nc3cccc(C(F)(F)F)c3)SC2=N1	DT40 TDP1 no CPT 5.17µM, TDP1 cell CPT 4.61µM, HT1080 IDH1KD tx inconclusive
CCc1nnc(NC(=O)CSc2nccn2Cc2ccc(F)cc2)s1	none (no result: IL-1B inflam inh, HT1080-NT tox, HT1080 IDH1KD tx)
CC(=O)N1N=C(c2ccc(Cl)cc2)CC1c1ccco1 (stereo not drawn)	DT40 TDP1 no CPT inconclusive, TDP1 cell CPT 16µM
COc1cc(C2C3CN(C)CC=C3C(C#N)=C(N)C2(C#N)C#N)ccc1OC(C)C (stereo not drawn)	none
Cc1ccc(C2(c3ccccc3)NC(=O)N(CC(=O)NC3CCCCC3)C2=O)cc1C (stereo not drawn)	DT40 TDP1 no CPT 18µM, TDP1 cell CPT inconclusive
C=CCN(CC=C)C(=O)C1CCN(S(=O)(=O)c2ccc(-n3cnnn3)cc2)CC1	none
COc1ccc(CCNC(=O)c2ccc(CS(=O)(=O)Cc3cccc(C)c3)o2)cc1OC	DT40 TDP1 no CPT 12µM, TDP1 cell CPT 21µM
CC(C)OC(=O)CC(=O)CSc1nc2c(cc1C#N)CCC2	DT40 TDP1 no CPT 8.2µM, TDP1 cell CPT inconclusive
C=CCn1c(Cn2c(-c3cnccn3)nc3ccccc32)nc2ccccc21	DT40 TDP1 no CPT inconclusive
CC1CCN(S(=O)(=O)c2ccc3c(c2)N(CC(=O)NCCCN2CCCCC2)C(=O)CS3)CC1	IL-1B inflam inh inconclusive
CCOc1ccc(NC(=S)NNC(=O)CC(C)O)cc1 (stereo not drawn)	none
